Inconclusive results are not listed. Calls of active or inactive are those of the source. Calls come from the whole dose curve; as a rule, active = well fitted curve in the direction sought with a large enough effect in the repeat runs; inconclusive = weak or mixed curves; inactive = no such curve, though single readings can be large; an effect the other way counts as inactive or inconclusive.
Assays:
[1] = target: Cytochrome P450 2D6 (Homo sapiens) (UniProt P10635); assay: Cytochrome P450 Family 2 Subfamily D Member 6 (CYP2D6) small molecule antagonists: luciferase reporter qHTS assay (AID 1671196); note: nearly all actives have a fitted effect of over 50% in size; note: potency is the fitted concentration of half-maximal effect; for activity change, negative = inhibition: series mostly up to about 120 µM
Procedure, shortened: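 Room-temperature luminescent CYP2D6 activity assay: compound preincubated 10 min with enzyme–substrate mix, NADPH-initiated reaction 1 h, detection reagent 20 min before reading.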

[2] = target: Cytochrome P450 2C19 (Homo sapiens) (UniProt P33261); assay: Cytochrome P450 Family 2 Subfamily C Member 19 (CYP2C19) small molecule antagonists: luciferase reporter qHTS assay (AID 1671197); note: nearly all actives have a fitted effect of over 65% in size; note: potency is the fitted concentration of half-maximal effect; for activity change, negative = inhibition: series mostly up to about 120 µM
Procedure, shortened: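 First, compounds are pinned into enzyme-substrate mix and held 10 min at room temperature. Second, NADPH regeneration solution is added and plates incubate 1 h at 37C. Third, detection reagent is added and luminescence read after 20 min.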

[3] = target: Cytochrome P450 2C9 (Homo sapiens) (UniProt P11712); assay: Cytochrome P450 Family 2 Subfamily C Member 9 (CYP2C9) small molecule antagonists: luciferase reporter qHTS assay (AID 1671198); note: nearly all actives have a fitted effect of over 50% in size; note: potency is the fitted concentration of half-maximal effect; for activity change, negative = inhibition: series mostly up to about 120 µM
Procedure, shortened: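 CYP2C9 activity was measured with a P450-Glo proluciferin substrate. Enzyme–substrate mix was held with compound for 10 min at room temperature, then NADPH regeneration solution was added for 1 h at 37C. Luciferin product was read as luminescence.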

[4] = target: Cytochrome P450 1A2 (Homo sapiens) (UniProt P05177); assay: Cytochrome P450 Family 1 Subfamily A Member 2 (CYP1A2) small molecule antagonists: luciferase reporter qHTS assay (AID 1671199); note: nearly all actives have a fitted effect of over 50% in size; note: potency is the fitted concentration of half-maximal effect; for activity change, negative = inhibition: series mostly up to about 120 µM
Procedure, shortened: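 Room-temperature CYP1A2 reaction with proluciferin substrate: compounds added from DMSO, 10 min preincubation, NADPH regeneration for 1 h. Luciferin detection reagent then added; luminescence recorded as RLU.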

[5] = target: Voltage-gated inwardly rectifying potassium channel KCNH2 (Homo sapiens) (UniProt Q12809); assay: Human Ether-a-go-go-Related Gene (hERG) channel small molecule antagonists: fluorescence cell-based qHTS assay (AID 1671200); note: nearly all actives have a fitted effect of over 50% in size; note: potency is the fitted concentration of half-maximal effect;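 for activity change, negative = inhibition: hERG-expressing U2OS cells given a thallium stimulus after FluxOR II dye loading; series mostly up to about 77 µM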
Procedure, shortened: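 Kinetic two-minute fluorescence traces, sampled at 1 s, were collected following thallium stimulus of U2OS cells (1000 per well) that had been cultured overnight at 37 C and loaded with FluxOR II.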

[6] = target: Cytochrome P450 3A4 (Homo sapiens) (UniProt P08684); assay: Cytochrome P450 Family 3 Subfamily A Member 4 (CYP3A4) small molecule antagonists: luciferase reporter qHTS assay (AID 1671201); note: nearly all actives have a fitted effect of over 50% in size; note: potency is the fitted concentration of half-maximal effect; for activity change, negative = inhibition: series mostly up to about 120 µM
Procedure, shortened: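 Proluciferin-to-luciferin conversion by CYP3A4, NADPH-regenerated, 1 h RT; luminescence read as RLU. Ketoconazole as control.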

[7] = target: Nuclear receptor subfamily 1 group I member 2 (Homo sapiens) (UniProt O75469); assay: CYP3A4 induction through human pregnane X receptor (PXR) by small molecules, qHTS assay (AID 1346984); note: nearly all actives have a fitted effect of over 40% in size
Procedure, shortened: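 Cells (DPX-2; HepG2 with PXR element plus CYP3A4-promoter luciferase) settled 5hr, then were treated 24hr at 37C. A 3hr, 3uM-final Luciferin-IPA step preceded luminescence measurement with One-Glo.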

[8] = target: Nuclear receptor subfamily 1 group I member 2 (Homo sapiens) (UniProt O75469); assay: Human pregnane X receptor (PXR) activation by small molecules, qHTS assay (AID 1346985); note: nearly all actives have a fitted effect of over 40% in size
Procedure, shortened: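 DPX-2 cells (HepG2 co-transfected with a PXR response element and a CYP3A4-promoter luciferase construct) were seeded at 2,000 per well, rested 5 hr at 37C, then exposed to DMSO-dissolved compounds for 24 hr. Activation was read as luciferase luminescence.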
% is set by controls: 0 for no effect and ±100 for the full control effect.

Sequence of Voltage-gated inwardly rectifying potassium channel KCNH2 (Homo sapiens) (Q12809 whole entry, looked up): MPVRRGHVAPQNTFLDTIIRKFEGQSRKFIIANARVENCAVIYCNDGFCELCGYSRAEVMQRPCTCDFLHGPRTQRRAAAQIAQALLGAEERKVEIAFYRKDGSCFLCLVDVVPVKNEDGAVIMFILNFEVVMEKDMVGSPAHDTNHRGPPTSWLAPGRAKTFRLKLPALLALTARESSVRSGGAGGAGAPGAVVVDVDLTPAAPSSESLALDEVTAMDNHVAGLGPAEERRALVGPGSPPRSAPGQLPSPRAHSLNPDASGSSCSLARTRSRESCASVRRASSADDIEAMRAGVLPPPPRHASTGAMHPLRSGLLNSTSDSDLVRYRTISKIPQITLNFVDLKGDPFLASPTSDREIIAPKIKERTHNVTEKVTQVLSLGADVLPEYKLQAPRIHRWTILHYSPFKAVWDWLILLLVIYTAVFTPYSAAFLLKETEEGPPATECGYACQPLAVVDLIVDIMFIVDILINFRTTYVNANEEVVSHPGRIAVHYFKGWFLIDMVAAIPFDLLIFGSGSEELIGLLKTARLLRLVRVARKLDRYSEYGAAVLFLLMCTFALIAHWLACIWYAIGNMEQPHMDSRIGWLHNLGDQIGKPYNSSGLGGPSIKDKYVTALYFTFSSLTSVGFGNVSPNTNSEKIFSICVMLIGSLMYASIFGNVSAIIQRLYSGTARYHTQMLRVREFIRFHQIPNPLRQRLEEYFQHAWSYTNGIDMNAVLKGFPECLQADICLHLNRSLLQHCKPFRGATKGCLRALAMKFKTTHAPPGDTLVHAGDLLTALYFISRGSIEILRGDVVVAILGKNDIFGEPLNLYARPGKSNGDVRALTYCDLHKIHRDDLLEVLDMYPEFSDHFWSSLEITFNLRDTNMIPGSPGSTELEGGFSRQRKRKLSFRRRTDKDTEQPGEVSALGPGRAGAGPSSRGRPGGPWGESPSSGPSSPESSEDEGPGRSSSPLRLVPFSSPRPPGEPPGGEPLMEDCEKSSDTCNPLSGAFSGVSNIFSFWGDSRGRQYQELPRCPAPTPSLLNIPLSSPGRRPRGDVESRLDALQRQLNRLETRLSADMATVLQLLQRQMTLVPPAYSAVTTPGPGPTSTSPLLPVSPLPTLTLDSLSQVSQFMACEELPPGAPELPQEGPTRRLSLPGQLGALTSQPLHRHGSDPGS
Sequence of Cytochrome P450 2D6 (Homo sapiens) (P10635 whole entry, looked up): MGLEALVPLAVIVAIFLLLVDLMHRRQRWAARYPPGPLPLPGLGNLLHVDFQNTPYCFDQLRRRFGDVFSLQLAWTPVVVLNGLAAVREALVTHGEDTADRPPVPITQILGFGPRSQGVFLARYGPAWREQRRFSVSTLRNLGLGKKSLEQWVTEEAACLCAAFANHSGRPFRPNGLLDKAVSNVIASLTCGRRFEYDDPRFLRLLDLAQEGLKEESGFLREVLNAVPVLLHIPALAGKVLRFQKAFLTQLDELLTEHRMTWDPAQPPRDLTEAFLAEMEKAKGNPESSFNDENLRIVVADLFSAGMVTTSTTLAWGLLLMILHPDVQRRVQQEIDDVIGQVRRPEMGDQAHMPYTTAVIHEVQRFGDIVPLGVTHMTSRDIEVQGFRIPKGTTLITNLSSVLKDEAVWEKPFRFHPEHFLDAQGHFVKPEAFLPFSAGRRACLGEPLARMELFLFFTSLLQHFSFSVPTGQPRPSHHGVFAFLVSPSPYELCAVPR
Sequence of Cytochrome P450 3A4 (Homo sapiens) (P08684 whole entry, looked up): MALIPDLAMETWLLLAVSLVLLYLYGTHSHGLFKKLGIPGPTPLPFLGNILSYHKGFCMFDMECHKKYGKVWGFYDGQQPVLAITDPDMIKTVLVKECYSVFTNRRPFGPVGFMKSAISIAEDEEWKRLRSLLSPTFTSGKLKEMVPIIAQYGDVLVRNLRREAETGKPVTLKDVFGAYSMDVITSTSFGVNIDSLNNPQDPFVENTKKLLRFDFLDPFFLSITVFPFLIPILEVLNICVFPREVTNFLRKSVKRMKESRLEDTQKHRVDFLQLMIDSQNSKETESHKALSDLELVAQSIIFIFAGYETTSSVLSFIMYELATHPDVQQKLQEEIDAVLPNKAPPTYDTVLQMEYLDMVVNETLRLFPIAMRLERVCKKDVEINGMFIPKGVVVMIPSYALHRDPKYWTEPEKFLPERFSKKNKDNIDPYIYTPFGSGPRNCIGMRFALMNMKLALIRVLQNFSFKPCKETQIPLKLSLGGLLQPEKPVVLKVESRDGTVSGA
Sequence of Cytochrome P450 2C19 (Homo sapiens) (P33261 whole entry, looked up): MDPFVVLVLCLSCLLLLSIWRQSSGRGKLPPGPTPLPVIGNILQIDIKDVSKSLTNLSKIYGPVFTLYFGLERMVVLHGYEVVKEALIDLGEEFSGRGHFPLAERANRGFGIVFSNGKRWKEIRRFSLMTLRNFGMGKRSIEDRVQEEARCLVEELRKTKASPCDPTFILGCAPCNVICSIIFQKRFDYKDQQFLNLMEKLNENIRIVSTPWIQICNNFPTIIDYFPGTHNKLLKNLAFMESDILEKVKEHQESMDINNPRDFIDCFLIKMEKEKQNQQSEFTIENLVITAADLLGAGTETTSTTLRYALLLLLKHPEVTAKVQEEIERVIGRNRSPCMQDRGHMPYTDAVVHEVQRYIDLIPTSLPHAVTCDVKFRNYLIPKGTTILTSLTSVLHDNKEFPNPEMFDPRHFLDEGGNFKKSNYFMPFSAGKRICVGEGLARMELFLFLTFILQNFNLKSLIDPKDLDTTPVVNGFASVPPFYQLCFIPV
Sequence of Cytochrome P450 1A2 (Homo sapiens) (P05177 whole entry, looked up): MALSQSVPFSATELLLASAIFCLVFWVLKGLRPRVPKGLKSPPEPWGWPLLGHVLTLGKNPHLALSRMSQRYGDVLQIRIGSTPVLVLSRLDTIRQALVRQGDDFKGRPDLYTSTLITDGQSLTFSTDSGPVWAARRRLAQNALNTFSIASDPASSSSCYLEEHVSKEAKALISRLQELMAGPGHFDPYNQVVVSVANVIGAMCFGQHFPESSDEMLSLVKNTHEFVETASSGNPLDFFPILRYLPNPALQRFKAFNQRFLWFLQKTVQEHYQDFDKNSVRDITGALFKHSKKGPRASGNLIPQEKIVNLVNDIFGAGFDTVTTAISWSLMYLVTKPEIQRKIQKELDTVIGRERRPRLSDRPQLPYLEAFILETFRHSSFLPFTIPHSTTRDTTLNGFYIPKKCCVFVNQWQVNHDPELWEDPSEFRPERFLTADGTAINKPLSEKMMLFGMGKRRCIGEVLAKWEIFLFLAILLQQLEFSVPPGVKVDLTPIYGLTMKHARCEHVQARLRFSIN
Sequence of Cytochrome P450 2C9 (Homo sapiens) (P11712 whole entry, looked up): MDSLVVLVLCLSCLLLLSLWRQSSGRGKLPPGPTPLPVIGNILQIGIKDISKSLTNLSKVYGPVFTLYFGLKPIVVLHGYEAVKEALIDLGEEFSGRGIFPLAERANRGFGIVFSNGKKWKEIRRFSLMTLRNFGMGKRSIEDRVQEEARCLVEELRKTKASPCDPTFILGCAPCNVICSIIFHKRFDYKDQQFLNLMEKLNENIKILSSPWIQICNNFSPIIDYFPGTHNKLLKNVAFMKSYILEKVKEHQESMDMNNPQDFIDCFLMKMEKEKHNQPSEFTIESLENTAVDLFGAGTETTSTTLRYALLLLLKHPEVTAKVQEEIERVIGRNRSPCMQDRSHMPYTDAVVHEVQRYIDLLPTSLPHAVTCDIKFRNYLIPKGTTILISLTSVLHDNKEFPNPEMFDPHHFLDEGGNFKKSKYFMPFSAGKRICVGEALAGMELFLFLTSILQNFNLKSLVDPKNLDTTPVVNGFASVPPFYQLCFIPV

COC(=O)C(c1ccccc1Cl)N1CCc2sccc2C1 (stereo not drawn)
inactive: Potency [5]
active: Potency [1] 17.4 µM | Potency [2] 0.871 µM | Potency [3] 17.4 µM | Potency [4] 15.5 µM

N#Cc1cc(NC(=O)C(=O)O)c(Cl)c(NC(=O)C(=O)O)c1
inactive: Potency [1] | Potency [2] | Potency [3] | Potency [4] | Potency [5] | Potency [6]

O=C[C@@H](O)[C@H](O)[C@H](O)CO
inactive: Potency [1] | Potency [2] | Potency [3] | Potency [4] | Potency [5] | Potency [6]

O=S(=O)(O)CC(O)CCl (stereo not drawn)
inactive: Potency [1] | Potency [2] | Potency [3] | Potency [4] | Potency [5] | Potency [6]

CCOC(=O)COc1ccc2c(C)c(CCN(CC)CC)c(=O)oc2c1Cl
inactive: outcome [7] | outcome [8] | Potency [3] | Potency [4] | Potency [6]

COc1ccc2cc(CCC(C)=O)ccc2c1
inactive: outcome [7] | Potency [1] | Potency [5] | Potency [6]
active: Potency [2] 11 µM

O=Cc1ccc(C(=O)O)cc1
inactive: Potency [1] | Potency [2] | Potency [3] | Potency [4] | Potency [5] | Potency [6]

CSC(=O)c1cccc2nnsc12
active: Potency [1] 35.6 µM | Potency [2] 12.6 µM | Potency [3] 7.96 µM | Potency [4] 0.71 µM
inactive: Potency [5] | Potency [6]

CC/C=C\CCCCCCCCCCOC(C)=O
inactive: Potency [1] | Potency [2] | Potency [3] | Potency [4] | Potency [5] | Potency [6]

Cc1nc2ccc(Cl)cc2[nH]1
active: Potency [1] 31.7 µM | Potency [2] 39.8 µM | Potency [4] 2.82 µM
inactive: Potency [3] | Potency [5]

CCCC(C)C(O)CC (stereo not drawn)
inactive: Potency [1] | Potency [2] | Potency [3] | Potency [4] | Potency [5] | Potency [6]

O=C(OOC(=O)c1ccccc1)c1ccccc1
inactive: outcome [7] | outcome [8] | Potency [3] | Potency [4] | Potency [5] | Potency [6]

c1cc2ccc3ccc4ccc5cccc6c(c1)c2c3c4c56
inactive: activity change, negative = inhibition [1] 0.702% [at 4.07 µM] | activity change, negative = inhibition [2] -3.91% [at 4.07 µM] | activity change, negative = inhibition [3] -14.6% [at 4.07 µM] | activity change, negative = inhibition [5] 0.437% [at 2.72 µM] | activity change, negative = inhibition [6] -22.2% [at 4.07 µM]
active: Potency [4] 0.2 µM

CC[N+](C)(CC)CC
inactive: Potency [1] | Potency [2] | Potency [3] | Potency [4] | Potency [5] | Potency [6]

CCCOc1ccc(C(=O)OCCN(CC)CC)cc1N
inactive: Potency [2] | Potency [3] | Potency [5] | Potency [6]
active: Potency [1] 4.9 µM | Potency [4] 17.4 µM

CCCC(=O)CC
active: Potency [2] 41.2 µM | Potency [4] 20.6 µM
inactive: Potency [1] | Potency [3] | Potency [5] | Potency [6]

C[C@@H]1CCC[C@H](C)N1CCCC(O)(c1ccccc1)c1ccccn1 (stereo partly drawn)
inactive: Potency [2] | Potency [3] | Potency [4]
active: Potency [1] 0.692 µM | Potency [5] 8.49 µM

CCCc1ncc(C(=O)O)s1
inactive: Potency [1] | Potency [2] | Potency [3] | Potency [4] | Potency [5] | Potency [6]

CCCCCCC(O)CO (stereo not drawn)
inactive: Potency [1] | Potency [2] | Potency [3] | Potency [4] | Potency [5] | Potency [6]

CN(C)c1ccncc1
active: Potency [1] 31.7 µM
inactive: Potency [2] | Potency [3] | Potency [4] | Potency [5] | Potency [6]

Cc1ccc(O)c(C(=O)c2ccccc2)c1
active: Potency [1] 11.4 µM | Potency [2] 1.01 µM | Potency [3] 5.69 µM | Potency [4] 1.43 µM | Potency [6] 32 µM

CCOCCOCCOC(C)=O
inactive: Potency [1] | Potency [2] | Potency [3] | Potency [4] | Potency [5] | Potency [6]

C=CC(C)(CCC=C(C)C)OC(=O)C(C)C (stereo not drawn)
active: Potency [2] 71 µM | Potency [3] 39.9 µM | Potency [6] 63.3 µM
inactive: Potency [1] | Potency [4] | Potency [5]

CCCCCCCCCCCCCC(=O)OCC
inactive: Potency [1] | Potency [2] | Potency [3] | Potency [5] | Potency [6]

Cc1ccccc1OCC(=O)O
inactive: Potency [1] | Potency [2] | Potency [4] | Potency [5] | Potency [6]
active: Potency [3] 79.6 µM

CC(=O)O[C@@H]1CC2C3CCc4cc(OC(=O)c5ccccc5)ccc4C3CCC2(C)[C@H]1OC(C)=O (stereo partly drawn)
active: Potency [3] 11 µM
inactive: Potency [1] | Potency [2] | Potency [4] | Potency [6]

O=CN1CCCCC1
inactive: Potency [1] | Potency [2] | Potency [3] | Potency [4] | Potency [5] | Potency [6]

Cc1cc(=O)oc2cc(O[C@@H]3SC[C@@H](O)[C@H](O)[C@H]3O)ccc12
inactive: Potency [1] | Potency [2] | Potency [3] | Potency [4] | Potency [5] | Potency [6]

O=c1[nH]c(=O)c2cn[nH]c2[nH]1
inactive: Potency [1] | Potency [2] | Potency [3] | Potency [4] | Potency [5] | Potency [6]

CC/C=C\CCOC(=O)c1ccccc1
inactive: Potency [1] | Potency [2] | Potency [3] | Potency [5] | Potency [6]

COC(=O)c1cc(Cl)c(NC(C)=O)cc1OC
active: Potency [4] 2.45 µM
inactive: Potency [1] | Potency [2] | Potency [3] | Potency [5] | Potency [6]

C=CC(=O)OCCOCCOCC
inactive: Potency [1] | Potency [2] | Potency [3] | Potency [4] | Potency [5] | Potency [6]

From PubChem BioAssay (Tox21)
